Test results taken from article PMC5540273 (PLoS ONE, 2017).

System: EPHB1
Settings: concentration: 1 μM, replicates: in singlicate; n = 1
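Further: KINOMEscan kinase panel screen.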

First: CCn1c(-c2ccoc2)nc2cnccc21 [SB-733887]
Second: CCn1c(-c2nonc2N)nc2ccccc21 [SB-693162/GW549034]
The “%Inh” value of the first is higher: 19% for the first, 0% for the second.

Going from `O=c1cc(N2CCOCC2)nc2n(Cc3ccc(F)c(Cl)c3)ccn12` [GSK2297099] to `CN1C(=O)C(Nc2cc(Cl)c(O)c(Cl)c2)=C(c2ccc(Cl)cc2)C1=O` [SB-404321], the “%Inh” value falls from 7% to 0%.

First: Cc1cccc(-c2nc(Nc3ccc4c(cnn4C)c3)c3ccccc3n2)n1 [GW876731]
Second: COc1cc2nccc(Nc3cccc(Oc4ccccc4)c3)c2cc1OC.Cl [GW284543]
The “%Inh” value of the first is lower: 3% for the first, 11% for the second.

First: Cl.NS(=O)(=O)c1cccc(Nc2cc(-c3ccc(F)cc3)n[nH]2)c1 [GW824645]
Second: O=C(NCCNc1ccnc(Nc2ccc(F)cc2)n1)Nc1ccc2c(c1)OCO2 [GSK1379882]
The “%Inh” value of the first is lower: 0% for the first, 18% for the second.

First: COc1cc(Nc2nccc(N3CCC(NC(=O)C4COc5ccccc5O4)C3)n2)cc(OC)c1OC (centres unmarked) [GSK1379761]
Second: COc1ccc(Nc2nccc(N3CCC(NS(=O)(=O)c4ccc(NC(C)=O)cc4)C3)n2)cc1 (centres unmarked) [GSK1379729]
The “%Inh” value of the first is lower: 6% for the first, 19% for the second.

Compared with `COC(=O)c1c(-c2ccccc2)c2cc(Br)ccc2c(=O)n1Cc1ccc(NC(=O)CCC(=O)O)cc1`, `CCC(=O)c1c(-c2ccccc2)c2cc(Cl)ccc2c(=O)n1Cc1cc(S(C)(=O)=O)n(CC(N)=O)n1` is lower in “%Inh” value: 5% for the first, 0% for the second.

First: Nc1ncnc2c1ncn2-c1ccc(Cl)cc1 [AH2635]
Second: O=C(NCc1cccs1)c1cc(C(=O)c2c(Cl)cccc2Cl)c[nH]1 [GW823670]
The “%Inh” value of the first is higher: 9% for the first, 4% for the second.
